Laboratory results from the supplement of paper PMC6555819.

How the values were obtained:
Assay in all cases: PBM binding z-score (relative to random genomic background probes); higher = stronger binding; sequences stand for … in GC…GCGATTGACAGCGTAGAATGAAGG
[1] = test system: PPARg:RXRa DBDmut IVT, anti-RXR (DBD mutation: RXRa K156A/R161A, NR concentration 270 nM, RXRa partner concentration 90 nM)
Outline: (§1)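 Custom Agilent 4×180K protein-binding microarrays carried double-stranded probes, each with a 34-nt variable region. These regions held direct-repeat seeds, single-nucleotide variants, half-site ablations and random human genomic background sequences. Ligand-free nuclear receptor dimers were incubated on the arrays for 1 h, antibodies against each partner (one per run) detected binding, and scanned fluorescence was regression-normalized. Binding z-scores take the random background probes as reference.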

[2] = test system: PPARg:RXRa IVT, anti-PPARg (NR concentration 270 nM, RXRa partner concentration 90 nM)
Outline: as §1

[3] = test system: PPARg DBDmut:RXRa IVT, anti-PPARg (DBD mutation: PPARg1 K132A/R137A, NR concentration 270 nM, RXRa partner concentration 90 nM)
Outline: as §1

[4] = test system: PPARg DBDmut IVT, anti-PPARg (DBD mutation: PPARg1 K132A/R137A, NR concentration 270 nM)
Outline: as §1

[5] = test system: PPARg homodimer (NR concentration 180 nM)
Outline: as §1

[6] = test system: PXR:RXRa (NR concentration 270 nM, RXRa partner concentration 90 nM)
Outline: as §1

[7] = test system: PXR homodimer (NR concentration 270 nM)
Outline: as §1

[8] = test system: RARa:RXR (NR concentration 270 nM, RXRa partner concentration 90 nM)
Outline: as §1

[9] = test system: RARa homodimer (NR concentration 270 nM)
Outline: as §1

[10] = test system: RARb:RXRa (NR concentration 270 nM, RXRa partner concentration 90 nM)
Outline: as §1

[11] = test system: RARb homodimer (NR concentration 270 nM)
Outline: as §1

[12] = test system: RARg:RXRa (NR concentration 270 nM, RXRa partner concentration 90 nM)
Outline: as §1

[13] = test system: RARg homodimer (NR concentration 270 nM)
Outline: as §1

[14] = test system: RXRa DBDmut IVT, anti-RXR (DBD mutation: RXRa K156A/R161A, NR concentration 90 nM)
Outline: as §1

[15] = test system: THRa:RXRa (NR concentration 90 nM, RXRa partner concentration 90 nM)
Outline: as §1

[16] = test system: THRa homodimer (NR concentration 90 nM)
Outline: as §1

[17] = test system: VDR homodimer (NR concentration 270 nM)
Outline: as §1

[18] = test system: RXRa homodimer (NR concentration 180 nM)
Outline: as §1

[19] = test system: VDR:RXRa (NR concentration 270 nM, RXRa partner concentration 90 nM)
Outline: as §1

Row | Sequence | PBM binding z-score [1] | PBM binding z-score [2] | PBM binding z-score [3] | PBM binding z-score [4] | PBM binding z-score [5] | PBM binding z-score [6] | PBM binding z-score [7] | PBM binding z-score [8] | PBM binding z-score [9] | PBM binding z-score [10] | PBM binding z-score [11] | PBM binding z-score [12] | PBM binding z-score [13] | PBM binding z-score [14] | PBM binding z-score [15] | PBM binding z-score [16] | PBM binding z-score [17] | PBM binding z-score [18] | PBM binding z-score [19]
1 | TAGCATAGGTCATGCGGGCCAGTATAGTGTCGGC | 1 | 2.48 | 0.261 | -0.165 | 1.08 | 2.83 | 0.0553 | 3.38 | -0.53 | 4.13 | 3.46 | 4.99 | 4.91 | 0.439 | 2.55 | -0.558 | 0.259 | – | –
2 | CAAACTAGGTCACGAAAGGGCAAAGTCGAATGAC | 8.03 | 9.13 | 2.95 | 1.67 | 4.28 | 5.85 | 0.485 | 5.03 | 2.03 | 4.99 | 4.43 | 5.81 | 6.33 | 1.77 | 4.54 | 1.42 | 1.35 | – | –
3 | CAAACTAGGTCACAGAGGGCAAAGTCCGTGCGTA | 8.48 | 8.83 | 5.61 | 4.71 | 1.95 | 4.26 | 4.07 | 3.86 | 0.666 | 4.54 | 4.14 | 5.05 | 5.61 | 2.45 | 3.87 | 1.55 | 4.18 | – | –
4 | GCTGCTAGGTCAACTGATGGTCAGCTAAAGCTCG | 4.92 | 4.19 | -0.0375 | -1.12 | 1.55 | 1.66 | -0.596 | 3 | 0.346 | 4.26 | 3.57 | 5.2 | 5.18 | 1.44 | 2.99 | 0.814 | 0.0317 | – | –
5 | CAAACTAGGTCACAGAGGACAAAGTCCGTGCGTA | 8.78 | 9.01 | 7.7 | 3.32 | 4.15 | 3.52 | 2.3 | 3.22 | 1.21 | 4.54 | 3.93 | 4.96 | 6.01 | 2.36 | 3.89 | 1.94 | 3.57 | – | –
6 | ACTAGCAGGCCAAGGGTGACTCAAGATTAGTCCG | 0.931 | 1.84 | -0.0543 | -0.633 | -0.412 | -0.0749 | -0.354 | 0.264 | -0.894 | 0.8 | 0.337 | 0.341 | 0.646 | -0.454 | 0.239 | -0.521 | -0.791 | – | –
7 | GATACAGGGTCAATGCCAGAGTACGCGTATTGAT | 2.46 | 3.45 | 0.722 | 0.999 | 1.86 | 2.96 | 0.00137 | 3.59 | 0.532 | 4.19 | 3.11 | 4.62 | 4.35 | 2.89 | 2.87 | 0.742 | 2.31 | – | –
8 | ATCGAAAGGTCGACGAGGTGAGTATGCACCGTTT | 0.283 | 1.96 | 0.899 | 0.519 | 1.67 | 2.99 | 0.682 | 3.5 | 0.243 | 3.99 | 3.07 | 4.29 | 4.29 | 1.3 | 3.73 | 0.762 | 1.03 | – | –
9 | ATCGAATGGTCGTGAGGTGAGTATACAGAAAGGC | -0.654 | 0.348 | 0.375 | -0.00822 | 0.181 | -0.104 | 0.00681 | 0.113 | 0.259 | 0.464 | 0.456 | 0.502 | 0.684 | -0.556 | 1.5 | 1.09 | 0.0134 | – | –
10 | CAAACTAGGTCACAGAGGTCAAACTCCGTGCGTA | 8.63 | 8.81 | 2.84 | 2.43 | 5.38 | 6.91 | 12.1 | 7.81 | 3.49 | 5.52 | 5.75 | 7.7 | 7.96 | 3.78 | 4.66 | 3.37 | 7.66 | – | –
11 | TAGCCTAGCTCATTCAGGGGCCAGTATAGAAAGC | -0.101 | -0.269 | -0.969 | -0.592 | -1.77 | -0.527 | -0.788 | -0.603 | -1.25 | -0.199 | -0.0305 | – | -0.378 | -0.495 | -0.465 | -0.799 | -0.369 | -0.481 | -0.541
12 | ACTAATTGGTCAGCTGAGGTCACACACAATTCGG | 1.58 | 2.86 | 1.1 | 1.2 | 2.75 | 5.67 | 1.67 | 4.72 | 1.56 | 3.91 | 4.72 | – | 4.46 | 1.68 | 5.12 | 5.41 | 3.46 | 4.65 | 4.77
13 | TTACCAAGGTGAAAGGTCGGTGATGCACGCCTTG | 2.41 | 4.51 | 1.85 | 0.075 | 1.26 | 2.17 | -0.356 | 3.77 | -0.0129 | 2.65 | 2.16 | 3.18 | 1.51 | -0.134 | 2.66 | 0.427 | -0.0558 | – | –
14 | CGTCCAACGTCAGCAGGTCAGTGAAAGCGACGTG | 0.148 | 0.161 | -0.345 | -1.13 | -0.114 | 0.174 | -0.448 | 0.556 | -0.438 | 1.82 | 1.92 | 0.905 | 1.54 | -0.094 | 0.784 | -0.139 | -0.585 | – | –
